According to PubChem BioAssay (NCATS):
A number with no mark means an inactive call. Inconclusive results are not listed. Entries that show only a call come without a potency. Active and inactive are the calls of the source. The call rests on the fitted dose curve; in most records, active means well fitted curve in the direction sought with a large enough effect; inconclusive means small, poorly fitted or top-dose-only effect, or another doubt; inactive means no such curve, though single readings can be large; an effect the other way counts as inactive or inconclusive.

Assays:
[1] = test system: Zika virus NS2B-NS3 protease; test: Primary screen GU AMC qHTS for Zika virus inhibitors (AID 1347154); further: nearly all actives have a fitted effect of over 70% in size
How it was run: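 Unlinked Zika NS2B hydrophilic domain/NS3 protease domain noncovalent complex (25 nM final) in 10 mM Tris-HCl pH 8.0, 0.01% Tween 20, with AMC peptide substrate. Fluorescence (ex 340, em 450 nm) change over 15 min, room temperature; percent inhibition fitted to 4-parameter Hill equation.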

[2] = test system: Zika virus NS2B-NS3 protease (unlinked complex); test: Primary screen GU Rhodamine qHTS for Zika virus inhibitors: Unlinked NS2B-NS3 protease assay (AID 1347159); further: nearly all actives have a fitted effect of over 60% in size; further: potency means the concentration at half of the fitted maximal effect
How it was run: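 Buffer 10 mM Tris-HCl pH 8.0, 0.01% Tween 20. Unlinked protease 25 nM; compound preincubation 15 min, RT, protected from light. Substrate Rhod110, 1.5 microM; ~15% conversion in 15 min.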

[3] = qHTS to identify inhibitors of the type 1 interferon - major histocompatibility complex class I in skeletal muscle: primary screen against the NCATS Mechanism Interrogation Plate v5.0 (MIPE) Libary (AID 1347411); further: nearly all actives have a fitted effect of over 65% in size; further: potency means the concentration at half of the fitted maximal effect
How it was run: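 HLA-B HiBit myoblasts, dexamethasone-free medium + 4 ng/ml IFN-b, 24 h compound, 11-pt 1:3 from 46 uM final. Readout: Nano-Glo HiBiT lytic luminescence after 10 min lysis, RT.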

[4] = test system: Zika virus NS2B-NS3 protease (linked construct); test: Primary screen NINDS Rhodamine qHTS for Zika virus inhibitors (AID 1347160); further: nearly all actives have a fitted effect of over 55% in size; further: potency means the concentration at half of the fitted maximal effect
How it was run: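 Aprotinin served as in-plate control. Conditions: 25 nM linked NS2B-NS3, pH 8.0 Tris buffer, titrated compounds, 15 min preincubation and 15 min reaction with 1.5 microM Rhod110 substrate at room temperature.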

[5] = target: Lysine-specific demethylase 5B (Homo sapiens) (UniProt Q9UGL1); test: Optimization screen for KDM5B Histone Demethylases FDH coupled qHTS against the LOPAC library (AID 1347166)
Chain of Lysine-specific demethylase 5B (Homo sapiens) (Q9UGL1 whole entry, looked up): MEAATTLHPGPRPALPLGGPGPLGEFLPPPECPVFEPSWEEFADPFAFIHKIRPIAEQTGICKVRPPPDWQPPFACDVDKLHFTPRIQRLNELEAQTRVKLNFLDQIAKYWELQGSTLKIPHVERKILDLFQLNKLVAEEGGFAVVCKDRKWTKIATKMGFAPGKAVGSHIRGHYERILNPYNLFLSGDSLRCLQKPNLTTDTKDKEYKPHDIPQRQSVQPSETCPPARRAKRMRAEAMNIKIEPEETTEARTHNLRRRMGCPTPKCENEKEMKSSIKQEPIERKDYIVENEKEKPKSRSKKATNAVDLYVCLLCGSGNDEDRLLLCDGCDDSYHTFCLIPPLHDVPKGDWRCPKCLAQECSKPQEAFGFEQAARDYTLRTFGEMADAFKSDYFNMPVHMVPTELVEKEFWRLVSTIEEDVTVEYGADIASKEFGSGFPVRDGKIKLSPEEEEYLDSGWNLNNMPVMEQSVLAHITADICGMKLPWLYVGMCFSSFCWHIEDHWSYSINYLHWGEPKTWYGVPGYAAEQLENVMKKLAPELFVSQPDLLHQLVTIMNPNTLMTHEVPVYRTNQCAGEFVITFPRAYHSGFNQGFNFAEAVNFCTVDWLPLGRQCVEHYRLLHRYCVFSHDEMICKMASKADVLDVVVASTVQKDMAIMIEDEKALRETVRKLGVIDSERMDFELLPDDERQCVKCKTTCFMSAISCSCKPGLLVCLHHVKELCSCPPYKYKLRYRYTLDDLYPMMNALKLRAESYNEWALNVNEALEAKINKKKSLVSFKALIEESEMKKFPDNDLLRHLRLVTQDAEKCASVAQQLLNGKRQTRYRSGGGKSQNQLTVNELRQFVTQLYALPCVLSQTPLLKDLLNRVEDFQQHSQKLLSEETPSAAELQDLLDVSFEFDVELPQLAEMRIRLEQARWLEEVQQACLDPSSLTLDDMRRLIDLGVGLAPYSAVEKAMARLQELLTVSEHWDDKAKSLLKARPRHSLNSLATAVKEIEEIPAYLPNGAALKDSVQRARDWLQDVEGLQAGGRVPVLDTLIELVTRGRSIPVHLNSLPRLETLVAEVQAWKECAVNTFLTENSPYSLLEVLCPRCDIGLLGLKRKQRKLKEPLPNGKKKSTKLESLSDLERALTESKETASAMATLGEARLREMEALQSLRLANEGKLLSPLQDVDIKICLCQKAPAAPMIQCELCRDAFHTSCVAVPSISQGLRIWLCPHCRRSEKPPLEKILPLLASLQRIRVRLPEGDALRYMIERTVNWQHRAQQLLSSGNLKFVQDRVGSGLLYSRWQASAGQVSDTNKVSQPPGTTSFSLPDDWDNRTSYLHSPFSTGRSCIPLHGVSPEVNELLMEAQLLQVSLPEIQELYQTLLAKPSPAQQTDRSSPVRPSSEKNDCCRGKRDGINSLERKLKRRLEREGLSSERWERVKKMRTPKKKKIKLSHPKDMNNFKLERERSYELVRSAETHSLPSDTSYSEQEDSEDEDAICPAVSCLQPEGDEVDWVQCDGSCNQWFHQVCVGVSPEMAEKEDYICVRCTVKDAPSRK
How it was run: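 KDM5BDeltaAP (200nM final) in 50mM HEPES pH 7.5, 0.01% Tween-20 was preincubated with compound for 10 min at room temperature. A substrate mix of 12.5uM H3K4Me3, 25uM a-ketoglutarate, ascorbate, Fe2+, NAD+ and formaldehyde dehydrogenase was then added. NADH fluorescence (340/450 nm) was read initially and after 30 min.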

[6] = qHTS for inhibitors of adenylyl cyclases using a fission yeast platform: a pilot screen against the NCATS LOPAC library (AID 1347410)
How it was run: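 Fission yeast qHTS: CHP2027 cells (AC9-GNAS-PDE4D2, fbp1-GFP), 5x10^6 cells/mL working density, EMM + His/Lys/Ura; LOPAC at up to 57 µM final; 18 h dark, 30C; GFP by laser cytometry. DPI positive control, DMSO vehicle.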

With NS(=O)(=O)c1cc(Cl)c(Cl)c(S(N)(=O)=O)c1 the Potency [1] was “inactive”, the Potency [2] was “inactive” and the Potency [3] was “inactive”.
With CS(=O)(=O)c1ccc(C2=C(c3ccccc3)C(=O)OC2)cc1 the Potency [1] was “inactive”, the Potency [2] was “inactive” and the Potency [4] was “inactive”. For the same compound, the Potency [3] was “inactive”.
With O=C(O)CCNc1cc(N2CCc3ccccc3CC2)nc(-c2ccccn2)n1 the Potency [1] was “inactive”, the Potency [2] was “inactive” and the activity change, negative = inhibition [4] was -4.33% [at 10.7 µM]. For the same compound, the Potency [3] was “inactive”.
With COc1nccc(-c2c(-c3ccc(F)cc3)ncn2C2CCC(O)CC2)n1 (configuration not stated) the Potency [1] was “inactive”, the Potency [2] was “inactive” and the Potency [3] was “inactive”.
For CN1CCC(COc2cnc(-c3cccc(Cn4nc(-c5cccc(C#N)c5)ccc4=O)c3)nc2)CC1, the Potency [1] was “inactive”, the Potency [2] was “inactive” and the Potency [4] was “inactive”. The Potency [3] was “inactive”.
With C[C@@H](N)c1ccc(C(=O)Nc2ccnc3[nH]ccc23)cc1 the Potency [1] was “inactive”, the Potency [2] was “inactive” and the Potency [4] was “inactive”. For the same compound, the Potency [3] was 16.5 µM (active).
For C=CC(=O)Nc1cccc(Sc2nc(Nc3ccc(N4CCN(C)CC4)cc3)ncc2Cl)c1, the Potency [1] was “inactive”, the Potency [2] was “inactive” and the Potency [4] was “inactive”. The Potency [3] was 13.1 µM (active).
In the case of Cc1cnc(-c2cc(N3CCN(C(=O)CCS(C)(=O)=O)CC3)ncc2Cl)c(C)c1, the Potency [1] is reported as “inactive”, the Potency [2] is reported as “inactive” and the Potency [4] is reported as “inactive”. For the same compound, the Potency [3] was “inactive”.
With Fc1ccc(CNc2ncnc3ccc(F)cc23)cc1 the Potency [1] was “inactive”, the Potency [2] was “inactive” and the Potency [4] was “inactive”.
With C[C@@]1(c2cc(-c3cncnc3)c(F)cc2F)CCSC(N)=N1 the Potency [1] was “inactive”, the Potency [2] was “inactive” and the Potency [4] was “inactive”. The Potency [3] was “inactive”.
For Cc1c(C(=O)Nc2ccc(N3C[C@@H](C)O[C@@H](C)C3)nc2)cccc1-c1ccc(OC(F)(F)F)cc1, the Potency [1] was “inactive”, the Potency [2] was “inactive” and the Potency [4] was “inactive”. The Potency [3] was “inactive”.
For CN1C(=O)C(Cc2c[nH]c3ccccc23)NC1=S (configuration not stated), the Potency [1] was “inactive”, the Potency [2] was “inactive” and the Potency [3] was “inactive”.
For O=C(CC12CC3CC(CC(C3)C1)C2)Nc1cccc2nc(NCCNCCO)ccc12, the Potency [1] was “inactive”, the Potency [2] was “inactive” and the Potency [4] was “inactive”. For the same compound, the Potency [3] was “inactive”.
With Cc1nc2c([nH]1)CCN(C(=O)c1ccc(NC(=O)c3ccccc3-c3ccccc3)cc1)c1ccccc1-2 the Potency [1] was “inactive”, the Potency [2] was “inactive” and the Potency [3] was “inactive”.
With CC(C)(OCc1nn(Cc2ccccc2)c2ccccc12)C(=O)O the Potency [1] was “inactive”, the Potency [2] was “inactive” and the Potency [4] was “inactive”. For the same compound, the Potency [3] was “inactive”.
With CN(C)CCOc1cc(-c2cn[nH]c2)ccc1NC(=O)C1COc2ccccc2O1 (configuration not stated) the Potency [1] was “inactive”, the Potency [2] was “inactive” and the Potency [3] was “inactive”.
With O=C(Nc1ccc(OC(F)(F)F)cc1)c1sccc1NCc1ccnc2ccccc12 the Potency [1] was “inactive”, the Potency [2] was “inactive” and the Potency [4] was “inactive”. The Potency [3] was “inactive”.
With Cc1cc(C(C)Nc2ccccc2)c2nc(N3CCOCC3)cc(=O)n2c1 (configuration not stated) the Potency [1] was “inactive”, the Potency [2] was “inactive” and the Potency [4] was “inactive”. For the same compound, the Potency [3] was “inactive”.
With Cc1cccc2c1CC[C@H](CN1CCC(c3c(Cl)cccc3Cl)CC1)C[C@@H]2O the Potency [1] was “inactive”, the Potency [2] was “inactive” and the Potency [4] was “inactive”.
In the case of Cc1cc2c(cc1C1(c3ccc(C(=O)O)cn3)CC1)C(C)(C)CCC2(C)C, the Potency [1] is reported as “inactive”, the Potency [2] is reported as 10 µM (active) and the Potency [4] is reported as 14.1 µM (active). For the same compound, the Potency [3] was “inactive”.
With COC(=O)N1CCN(Cc2cccc(NC(=O)Nc3ccc(C)nc3)c2F)CC1 the Potency [1] was “inactive”, the Potency [2] was “inactive” and the Potency [3] was “inactive”.
In the case of O=C(CO)N1CCC(c2[nH]nc(-c3ccc(Cl)cc3)c2-c2ccncn2)CC1, the Potency [1] is reported as “inactive”, the Potency [2] is reported as “inactive” and the Potency [4] is reported as “inactive”. The Potency [3] was “inactive”.
In the case of CC(=O)Nc1cccc(-n2c(=O)n(C3CC3)c(=O)c3c(Nc4ccc(I)cc4F)n(C)c(=O)c(C)c32)c1, the Potency [1] is reported as “inactive”, the Potency [2] is reported as “inactive” and the Potency [3] is reported as “inactive”.
With CNc1nc(Nc2ccc(C(=O)N3CCOCC3)cc2OC)ncc1Cl the Potency [1] was “inactive”, the Potency [2] was “inactive” and the Potency [4] was “inactive”. The Potency [3] was “inactive”.
In the case of CN(C)CCCNC(=O)c1ccc(-c2cc(O)c3ncccc3c2)cc1, the Potency [4] is reported as “inactive”.
In the case of O=C(c1ccc(C(=O)N2CCC(N3CCCC3)CC2)c(Nc2ccccc2)c1)N1CCC(N2CCCC2)CC1, the Potency [4] is reported as “inactive”.
In the case of C[C@H]1O[C@@H](n2cc(F)c(=O)[nH]c2=O)[C@H](O)[C@H]1O, the outcome [5] is reported as “inactive”.
For C=CCc1cccc(C=NNC(=O)CN2CCN(Cc3ccccc3)CC2)c1O, the outcome [6] was “inactive”.
With Nc1ncnc2c1ncn2[C@@H]1O[C@H](CO)[C@@H](O)[C@@H]1O the Potency [1] was “inactive” and the Potency [3] was “inactive”.
For CC(C)C[C@@H](N)[C@H](O)C(=O)N[C@H](C(=O)N[C@H](C(=O)N[C@@H](CC(=O)O)C(=O)O)C(C)C)C(C)C, the Potency [1] was “inactive” and the Potency [3] was “inactive”.
In the case of NC[C@H]1O[C@H](O[C@@H]2[C@@H](O)[C@@H](O[C@H]3O[C@H](CO)[C@@H](O)[C@H](N)[C@@H]3O)[C@H](N)C[C@@H]2N)[C@H](O)[C@@H](O)[C@H]1O, the Potency [1] is reported as “inactive” and the Potency [3] is reported as “inactive”.
